Data: PubChem BioAssay (NCI)
Compounds without any hit were thinned out: in the full panel of roughly 83,000, 20% have a hit.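 Step 1: grow cells in 96-well plates. Step 2: add test compound at a single concentration. Step 3: incubate 48 h. Step 4: record percent growth.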 Unmarked numbers belong to inactive results. Activity calls are given as the source filed them. The calls were made as follows: active = growth percent below 10; inactive = the rest.

Legend:
Assay in all cases: NCI-60 one-dose screen, 48 h (100 = growth as untreated, 0 = no growth, -100 = all killed)
NCI-H23 lung = conditions: 10 µM unless noted
NCI-H226 lung = conditions: 10 µM unless noted
NCI-H322M lung = conditions: 10 µM unless noted
HOP-62 NSCLC = conditions: 10 µM unless noted
NCI-H460 lung = conditions: 10 µM unless noted
HOP-92 NSCLC = conditions: 10 µM unless noted
NCI-H522 lung = conditions: 10 µM unless noted
A549/ATCC NSCLC = conditions: 10 µM unless noted
786-0 renal = conditions: 10 µM unless noted
COLO 205 colon = conditions: 10 µM unless noted
DU-145 prostate = conditions: 10 µM unless noted
MALME-3M melanoma = conditions: 10 µM unless noted
MDA-MB-231 breast = conditions: 10 µM unless noted
RXF 393 renal = conditions: 10 µM unless noted
SF-268 CNS = conditions: 10 µM unless noted
SF-295 CNS = conditions: 10 µM unless noted
SF-539 CNS = conditions: 10 µM unless noted
UACC-257 melanoma = conditions: 10 µM
M14 melanoma = conditions: 10 µM unless noted
K-562 leukemia = conditions: 10 µM unless noted

Compound | growth (NCI-H23 lung) | growth (NCI-H226 lung) | growth (NCI-H322M lung) | growth (HOP-62 NSCLC) | growth (NCI-H460 lung) | growth (HOP-92 NSCLC) | growth (NCI-H522 lung) | growth (A549/ATCC NSCLC) | growth (786-0 renal) | growth (COLO 205 colon) | growth (DU-145 prostate) | growth (MALME-3M melanoma) | growth (MDA-MB-231 breast) | growth (RXF 393 renal) | growth (SF-268 CNS) | growth (SF-295 CNS) | growth (SF-539 CNS) | growth (UACC-257 melanoma) | growth (M14 melanoma) | growth (K-562 leukemia)
C=CCn1c(SCC(=O)Nc2cccc(C(=O)/C=C/c3ccccc3)c2)nc2ccccc2c1=O | 77.2% | 78.1% | 91.5% | 113% | 91.8% | 76.1% | 86.2% | 82.6% | 100% | 120% | 77.4% | 100% | 94.4% | 83.3% | 92% | 95.7% | 77.1% | 118% | 77.1% | –
C=C(C)C(=O)O[C@H]1C[C@@]2(C)OC(=CC2=O)/C(CO)=C\[C@H]2OC(=O)C(=C)[C@H]12 | -35.2% (active) | -39.3% (active) | 87.6% | 58.9% | 12.5% | -61.4% (active) | -68.3% (active) | 65.7% | -66.5% (active) | -72.9% (active) | -25.2% (active) | -68.8% (active) | -54% (active) | -67.6% (active) | -13.8% (active) | 32.6% | -82.9% (active) | -34% (active) | -34% (active) | –
CCCCCCNC(=O)Oc1ccc(/C(=C(/C)c2ccccc2)c2ccc(OCCN(C)C)cc2)cc1 | 65.3% | 89.6% | 77.1% | 86.1% | 18.3% | 44.5% | 68.8% | 73.4% | 57.4% | 6.56% (active) | 83.2% | 37.6% | 52.2% | 46.5% | 69.1% | 90% | 46.9% | -55.9% (active) | -35.9% (active) | –
Cc1cccc(NC(c2cc3cccc4ccc5cccc2c5c43)c2nnnn2C(C)(C)C)c1C (stereo not given) | 82.2% | 31.9% | 86.4% | 86.5% | 93.4% | 90.2% | 77.3% | 92.7% | 97.6% | 102% | 104% | 92.9% | 78.6% | – | 91.1% | 87.2% | 86.5% | 94% | 94.4% | 96.6%
CC1=CC(=O)CC(C)(C)[C@@]1(O)/C=C/C(C)=C\C(=O)O | -29.3% (active) | -46.5% (active) | -11.3% (active) | -41.6% (active) | -6.19% (active) | -14.6% (active) | -41.6% (active) | -27.6% (active) | -43.2% (active) | -57.6% (active) | -21.8% (active) | -57.5% (active) | -18% (active) | -64.2% (active) | -5.99% (active) | -38.7% (active) | -46.5% (active) | – | -77.3% (active) | 0.164% (active)
C/C=C/[C@@H]1C=C[C@@H]2C[C@H](C)CC[C@H]2[C@]1(C)/C(O)=C1/C(=O)[C@H](CO)N(C)C1=O | 56.8% | 69.1% | 61.6% | 37.9% | 54.7% | 56.9% | 58.2% | 42.3% | 47.3% | 78.1% | 56.5% | 79.5% | 80.1% | 64.9% | 54.8% | 43.3% | 58.5% | – | 62.2% | 46.5%
Cc1ccc(C2CC(c3ccc(Nc4nc(NCCO)nc(Nc5ccc(Cl)cc5)n4)cc3)=Nc3c(N)nc(N)nc3N2)cc1 (stereo not given) | -81.8% (active) | 49.7% | -89.8% (active) | -86.4% (active) | -84.8% (active) | 53.4% | -69.4% (active) | 57.9% | -91.9% (active) | 29.9% | -90.7% (active) | 95.6% | -74.3% (active) | – | -46.7% (active) | 28.9% | -20.3% (active) | 113% | 2.15% (active) | -53.5% (active)
O=c1c2c(O)cccc2oc2c3c(cc(O)c12)O[C@H]1OC=C[C@@H]31 | 59.9% | 88.7% | 88.4% | 82.4% | 73.5% | 88.7% | 79.9% | 61% | 98.9% | 75.1% | 98% | 95.2% | 83.2% | 99.1% | 94.7% | 89.5% | 98.4% | – | 101% | 96.2%
COc1ccc(-c2cc(-c3cccc4ccccc34)n3c(n2)nc2ccccc23)cc1 | 62.2% | 49.1% | 73.5% | 26% | 13.5% | 38.4% | 50.3% | 29% | 36.5% | 74% | 37.8% | 32.4% | 78.2% | – | 46.6% | 20.2% | 45.7% | 68.8% | 52.1% | 37.2%
Cn1c2ccc(Br)cc2c2c3c(c4c5cc(F)ccc5oc4c21)C(=O)N(O)C3=O | 77.2% | 90.8% | 103% | 47.1% | 45.9% | 82.5% | 72.1% | 98.4% | 97.6% | 93.7% | 88.1% | -95.9% (active) | 85.3% | – | 70.7% | 89.9% | 83.5% | 104% | 89.4% | 82.8%
COc1ccc(NC(=O)Cn2cc(CN3C(=O)c4ccc([N+](=O)[O-])cc4C3=O)nn2)cc1 | 99.7% | 96.4% | 106% | 107% | 106% | 85.6% | 99.9% | 102% | 107% | 122% | 113% | 101% | 91.4% | – | 109% | 113% | 100% | 97.7% | 108% | 98.1%
Cc1ccc(-c2nnc3sc(C4=Cc5ccccc5OC=C4)nn23)cc1 | 96.4% | 96.4% | 100% | 121% | 101% | -34.7% (active) | 91% | 92.3% | 95% | 120% | 114% | 97.6% | 94.1% | – | 105% | 98.9% | 95.3% | 88.4% | 99.8% | 104%
COC(=O)[C@@]1(C)CC[C@]2(C)CC[C@]3(C)C(=CC(=O)[C@@H]4[C@@]5(C)Cc6c(n(CC#CCN7CCN(C)CC7)c7ccccc67)C(C)(C)[C@@H]5CC[C@]43C)[C@@H]2C1 | 84.7% | 98.5% | 91.5% | 113% | 22.4% | 83% | 100% | 69.4% | 67.8% | 94.2% | 54.5% | 115% | 67.2% | – | 86.6% | 85.9% | 91.5% | 106% | 90.6% | -5.29% (active)
CC(=O)NC(C)(C)C(=O)N[C@@H](C)C(=O)NC(C)(C)C(=O)N[C@@H](C)C(=O)NC(C)(C)C(=O)N[C@@H](C)C(=O)N[C@@H](CCC(N)=O)C(=O)NC(C)(C)C(=O)N[C@H](C(=O)NC(C)(C)C(=O)NCC(=O)N[C@@H](CC(C)C)C(=O)NC(C)(C)C(=O)N1CCC[C@H]1C(=O)N[C@H](C(=O)NC(C)(C)C(=O)NC(C)(C)C(=O)N[C@@H](CCC(N)=O)C(=O)N[C@@H](CCC(N)=O)C(=O)N[C@H](CO)CC1CCCCC1)C(C)C)C(C)C | 21.6% [5 µM] | 35% [5 µM] | 94.2% [5 µM] | 46.3% [5 µM] | 45.1% [5 µM] | -13.3% [5 µM] (active) | 6.15% [5 µM] (active) | 48.1% [5 µM] | 78.6% [5 µM] | -12% [5 µM] (active) | 55.5% [5 µM] | -41.4% [5 µM] (active) | 55.3% [5 µM] | 55.8% [5 µM] | 46.9% [5 µM] | 23.9% [5 µM] | 29.3% [5 µM] | – | 4.76% [5 µM] (active) | 24.3% [5 µM]
Cc1occc1-c1nc2s/c(=C\c3cn(-c4ccccc4)nc3-c3ccccc3)c(=O)n2n1 | 88.5% | 97.4% | 107% | 118% | 103% | 67.8% | 92.3% | 95.7% | 101% | 118% | 106% | 101% | 97.8% | – | 101% | 101% | 91.2% | 96% | 100% | 106%
